Results with a measured potency or affinity are listed apart.
Biological target: Protein S100-A4 (Homo sapiens) (UniProt P26447)
Test: human S100A4 peptide interaction inhibition curves – biochemical, fluorescence polarization, cherry-picked hits, dose response (AID 687001);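 note: 0% = DMSO neutral control wells and -100% = TFP positive control wells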
Conditions: FP, S100A4/TAMRA-myosin IIA peptide binding; series mostly up to 11 µM; activity change, negative = inhibition: at the top concentration;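 active = signal-lowering compounds whose fitted half-maximal concentration is at or below twice the top tested dose in every run; inconclusive = runs disagree, flat 30 to 70% inhibition, or poor curve fit; inactive = the rest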

Chain of Protein S100-A4 (Homo sapiens) (P26447 whole entry, looked up): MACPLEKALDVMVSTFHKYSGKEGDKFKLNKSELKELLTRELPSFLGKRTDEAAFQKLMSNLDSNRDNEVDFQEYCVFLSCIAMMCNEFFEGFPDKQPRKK

Activity change, negative = inhibition, inactive:
Cc1ccc(F)cc1NC(=O)CN1C(=O)NC(C)(c2ccc3c(c2)OCCO3)C1=O (stereo not given) -2.06%, Cc1[nH][nH]c(=O)c1C(c1cc(Br)ccc1O)c1c(C)[nH][nH]c1=O -4.58%, CCCN(CC(=O)Nc1ccccc1C)C(=O)C1CC(=O)N(c2cccc(C)c2C)C1 (stereo not given) -1.18%, O=C(NCc1ccncc1)C1CCCN(S(=O)(=O)c2cc(Cl)ccc2Cl)C1 (stereo not given) 0.229%, Nc1c(C(=O)Nc2ccc3c(c2)OCCO3)nnn1Cc1ccc(F)cc1 -2.78%, COc1ccc(CN(C)C[C@H]2OCCCC[C@@H](C)Oc3ccc(NC(=O)Nc4ccc5c(c4)OCO5)cc3C(=O)N([C@H](C)CO)C[C@H]2C)cc1 -2.45%, Cc1ccc(C(=O)COC(=O)C2CC3CCCC(C2)C3=O)cc1[N+](=O)[O-] (stereo not given) -2.18%, C=CCSc1n[nH]c(-c2cccs2)n1 -1.92%, CC(NC(=O)COc1ccc(Br)cc1)C(=O)O (stereo not given) -4.84%, CC(C)NC(=O)N(C)C[C@@H]1Oc2ccc(NS(=O)(=O)c3ccccc3)cc2C(=O)N([C@H](C)CO)C[C@@H]1C 7.22%, Cc1ccc(-c2csc(NC3OC(=O)c4ccccc43)n2)cc1 (stereo not given) -3.06%, Cc1ccc(CNC(=O)Cn2cnc(C(=O)Nc3ccc(C)c(C)c3)n2)o1 -3.72%, CC1CCN(C(=O)CSc2n[nH]c(-c3cccs3)n2)CC1 -5.44%, Cn1c(=O)[nH]c(=O)c2c1nc(SCC(=O)O)n2CCOc1ccccc1 3.41%, O=C(CSc1nc2cc(Cl)ccc2s1)c1ccco1 5.96%, CC(C)=CC(=O)O[C@@H]1Cc2cc3ccc(=O)oc3cc2OC1(C)C -0.654%, O=C(CCCN1C(=O)C2CC=CCC2C1=O)Nc1ccccc1F (stereo not given) -3.43%, C[C@@H]1CN([C@H](C)CO)C(=O)Cc2cc(NS(=O)(=O)c3ccccc3)ccc2O[C@@H]1CN(C)Cc1ccccc1 1.23%, O=C(C[C@H]1CC[C@@H]2[C@H](COC[C@@H](O)CN2C(=O)Cc2ccccc2)O1)NC1CCCC1 17.1% [at 10 µM], COc1ccc(CN2C[C@H](O)COC[C@@H]3O[C@@H](CC(=O)N(C)C)CC[C@H]32)cc1 3.69%, CC1CCN(C(=O)c2[nH]cnc2C(=O)N[C@@H](C)C(=O)OCc2ccccc2)CC1 -3.45%, COc1cccc(-c2ccc([C@@H]3[C@H](CO)N4CCCCN(C(=O)c5ccc(F)cc5)C[C@@H]34)cc2)c1 8.69%, CCn1cc(CNC(=O)C2CCC(=O)N(CCc3cccc(F)c3)C2)cn1 (stereo not given) -4.76%, O=C(CSc1nnc(NC(=O)C2CC2)s1)NCc1ccccc1Cl -2.66%, COc1cccc(NC(=O)N[C@@H]2C=C[C@@H](CC(=O)N3CCN(C)CC3)O[C@@H]2CO)c1 -4.96%

Source: PubChem BioAssay AID687001 (Broad Institute, 2013)
